Molecules are shown by their SMILES. “And” between values parts separate entries of the source, which are not always exact repeats. Equal entries are not always repeated. About 79,000 compounds went through this panel and 15% of them were active in at least one assay; those are over-represented in the sample as a whole. Where a structure was tested more than once in an assay, its records may differ in their call. The source made the active and inactive calls. No stated cut-off is given here; in the data, active means growth inhibition above about 70%; inactive means the rest.

A short description of assay [1]: NCI Yeast Anticancer Drug Screen. Data for the rad50 strain (AID 155).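 Further: 0% = growth of vehicle-only cultures of the same strain.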 Particulars: S. cerevisiae rad50 strain growth inhibition, stronger effect = higher value; at 50.0 µM unless noted. Summed up:
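Relative growth inhibition (compound vs vehicle) was measured in yeast with a defined repair-gene alteration.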

A short description of assay [2]: NCI Yeast Anticancer Drug Screen. Data for the mec2-1 strain (AID 157). As to conditions: S. cerevisiae mec2-1 strain, stronger effect = higher value; at 50.0 µM unless noted. In outline: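 mec2-1 yeast strain, carrying an alteration in DNA damage repair or cell cycle control, was exposed to compounds; growth inhibition was measured relative to vehicle-treated controls.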

Assay [3] can be described thus: NCI Yeast Anticancer Drug Screen. Data for the sgs1 mgt1 strain (AID 161).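 Further: 0% = growth of cultures given vehicle only.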 Particulars: S. cerevisiae sgs1 mgt1 strain, stronger effect = higher value; at 50.0 µM unless noted. In outline:
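Compounds are added to genetically altered yeast, and growth is compared with cultures given vehicle alone to give percent inhibition.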

Assay [4] can be described thus: NCI Yeast Anticancer Drug Screen. Data for the cln2 rad14 strain (AID 165).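 Further: 0% = growth equal to vehicle treated cultures.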 As to conditions: S. cerevisiae cln2 rad14 strain, stronger effect = higher value; at 50.0 µM unless noted. Summed up:
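Yeast carrying cln2 and rad14 alterations (cell cycle control and DNA damage repair) were exposed to compounds. Growth inhibition was measured against vehicle-treated controls.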

Assay [5] can be described thus: NCI Yeast Anticancer Drug Screen. Data for the bub3 strain (AID 167). Particulars: S. cerevisiae bub3 mutant strain, stronger effect = higher value; at 50.0 µM unless noted. In outline:
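Screening used yeast with an engineered genetic alteration affecting cell cycle control. Compound-exposed cultures were compared with vehicle cultures, and reduced growth was taken as inhibition.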

A short description of assay [6]: NCI Yeast Anticancer Drug Screen. Data for the mlh1 rad18 strain (AID 175). As to conditions: S. cerevisiae mlh1 rad18 strain growth inhibition, stronger effect = higher value; at 50.0 µM unless noted. Summed up:
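Growth inhibition of the yeast strain was measured after compound exposure and expressed relative to vehicle-treated controls. The strain carries defined defects in DNA damage repair.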

For `Cc1ncc(CO)c(/C=N\OCc2cccc(Cl)c2)c1O`, the growth inhibition in assay [1] was 31.1% (inactive); in assay [2] it was 16.3% (inactive); in assay [3], -1.5% (inactive); in assay [4], -1.95% (inactive); in assay [5] it was 17.1% (inactive); in assay [6], 9.2% (inactive).
Consider `O=C(/C=C\c1ccc(Cl)c(Cl)c1)/C=C/c1ccc(Cl)c(Cl)c1`, for which the growth inhibition is 25.5% (inactive) in assay [1]; 4.75% (inactive) in assay [2]; 26.4% (inactive) in assay [3]; 9.55% (inactive) in assay [4]; 39% (inactive) in assay [5]; 16.6% (inactive) in assay [6].
As for `Cc1ccc(C)n1CCCCCCCn1c(C)ccc1C`, the growth inhibition is -24.7% (inactive) in assay [1]; -3.5% (inactive) in assay [2]; 5.15% (inactive) in assay [3]; -22.8% (inactive) in assay [4]; 25.1% (inactive) in assay [5]; -9.8% (inactive) in assay [6].
Consider `N/C1=C/C(=O)NC(=O)c2c(c3ccccc3oc2=O)C1`, for which the growth inhibition in assay [1] was -5.7% (inactive); in assay [2] it was 0.9% (inactive); in assay [3], 8.5% (inactive); in assay [4], 5% (inactive); in assay [5], 7.3% (inactive); in assay [6] it was -29.6% (inactive).
On to `Cc1ccc2[nH]c(C(=O)O)cc2c1`, for which the growth inhibition in assay [1] was 31.1% (inactive); in assay [2], -6.8% (inactive); in assay [3] it was 10.8% (inactive); in assay [4], 10.3% (inactive); in assay [5] it was 9% (inactive); in assay [6], 28.1% (inactive).
Consider `Cc1ccc2c(c1)C(C)(C)C(C)(C)C2(C)C`, for which the growth inhibition in assay [1] was 1.5% (inactive); in assay [2] it was -0.8% (inactive); in assay [3] it was -0.05% (inactive); in assay [4], 0.4% (inactive); in assay [5], 3.8% (inactive); in assay [6], -0.1% (inactive).
Turning to `COC1COCOC1C(OC)C1OCOCC1OC` (stereo not given), the growth inhibition in assay [1] is -2.25% (inactive); in assay [2], -12.2% (inactive); in assay [3] it was -8.15% (inactive); in assay [4], -46.3% (inactive); in assay [5], -4.25% (inactive); in assay [6] it was -2.8% (inactive).
In the case of `COc1cc(Nc2cnc3cc(C(F)(F)F)ccc3n2)cc(OC)c1OC`, the growth inhibition in assay [1] was 16.9% (inactive); in assay [2], 0.95% (inactive); in assay [3], 21.9% (inactive); in assay [4] it was 12.2% (inactive); in assay [5] it was -14.1% (inactive); in assay [6], -1.55% (inactive).
On to `O=Cc1cccc2ccc3cccc(C(=O)Cl)c3c12`, for which the growth inhibition was 20.4% (inactive) in assay [1]; 46.9% (inactive) in assay [2]; 37.8% (inactive) in assay [3]; 18% (inactive) in assay [4]; 62.5% (inactive) in assay [5]; 32.5% (inactive) in assay [6].
For the compound `C=CCN(CC=C)C(=O)Nc1cccc(C)c1`, the growth inhibition in assay [1] was -27.2% (inactive); in assay [2], -43.9% (inactive); in assay [3] it was 1.3% (inactive); in assay [4] it was -3.15% (inactive); in assay [5], -2.6% (inactive); in assay [6] it was -21% (inactive).
On to `Cc1ccc(S(=O)(=O)NC(=O)NNc2ccc(F)cc2)cc1`, for which the growth inhibition in assay [1] is 2.5% (inactive); in assay [2], 2.15% (inactive); in assay [3], 1.65% (inactive); in assay [4], 17.9% (inactive); in assay [5], -12.1% (inactive); in assay [6], 42.5% (inactive).
Regarding `O=c1oc(-c2ccc([N+](=O)[O-])cc2Cl)nc2ccccc12`, the growth inhibition in assay [1] is 13.2% (inactive); in assay [2], 23.4% (inactive); in assay [3] it was 31.1% (inactive); in assay [4] it was 2% (inactive); in assay [5], 38.6% (inactive); in assay [6], 29.9% (inactive).
In the case of `CN1c2ccccc2N(C(=O)c2ccc(Cl)cc2)C(CC(=O)O)c2cccn21` (stereo not given), the growth inhibition in assay [1] was 43.1% (inactive); in assay [2], 31.1% (inactive); in assay [3], 23.3% (inactive); in assay [4], 44.8% (inactive); in assay [5], 38.5% (inactive); in assay [6], 29.2% (inactive).
For the compound `C=C1CC(CCCC2CC(=C)C(=O)O2)OC1=O` (stereo not given), the growth inhibition was 5.8% (inactive) in assay [1]; 12.9% (inactive) in assay [2]; -4.1% (inactive) in assay [3]; -50.7% (inactive) in assay [4]; -11.2% (inactive) in assay [5]; 6.15% (inactive) in assay [6].
On to `CCOC(=O)c1c(C)nc(C)c(C(=O)OCC)c1-c1ccc(N(C)C)cc1`, for which the growth inhibition was 3.7% (inactive) and -7.5% (inactive) in assay [1]; 1.75% (inactive) and 1.25% (inactive) in assay [2]; 84% (active) and -1.3% (inactive) in assay [3]; -4.4% (inactive) and -6.05% (inactive) in assay [4]; 1.8% (inactive) and -14.7% (inactive) in assay [5]; 4.05% (inactive) and 5.25% (inactive) in assay [6].
As to `NC(C(=O)O)c1ccc(CBr)cc1` (stereo not given), the growth inhibition in assay [1] was 9.5% (inactive); in assay [2], -12.3% (inactive); in assay [3] it was -10.2% (inactive); in assay [4] it was 4.25% (inactive); in assay [5], -1.6% (inactive); in assay [6] it was -64.5% (inactive).
Regarding `COc1ccc2c(c1)OC[C@@H]1c3cc(NS(=O)(=O)c4ccccc4)cc(OCc4ccccc4)c3O[C@H]21`, the growth inhibition is -16.4% (inactive) in assay [1]; -8.75% (inactive) in assay [2]; -13.5% (inactive) in assay [3]; -17.3% (inactive) in assay [4]; 1.4% (inactive) in assay [5]; -6.55% (inactive) in assay [6].
In the case of `NNC(=O)CCn1[nH]c(=O)c(Cl)c(Cl)c1=O`, the growth inhibition in assay [1] was 13.9% (inactive); in assay [2], 11.8% (inactive); in assay [3], 19.9% (inactive); in assay [4], 12.9% (inactive); in assay [5], 16.9% (inactive); in assay [6], 11.4% (inactive).
On to `O=C(O)/C=C1\NC(=O)NC1=O`, for which the growth inhibition in assay [1] is 16.1% (inactive); in assay [2] it was -5.1% (inactive); in assay [3] it was 11.8% (inactive); in assay [4] it was 6.1% (inactive); in assay [5], 5.75% (inactive); in assay [6], 33% (inactive).
As to `CC[O-].CC[O-].CN(C)c1ccc([O-])cc1.CN(C)c1ccc([O-])cc1.[Ti+4]`, the growth inhibition in assay [1] is -29.9% (inactive); in assay [2], 9.5% (inactive); in assay [3] it was 2.2% (inactive); in assay [4], 20.2% (inactive); in assay [5], -9.15% (inactive); in assay [6], -1.8% (inactive).
